Growth data for 40 molecules are collected here from PubChem BioAssay (NCI).

The panel holds about 83,000 compounds, 20% with a hit somewhere; the sample as a whole holds those more often.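 Growth was measured after 48 h exposure to one concentration of compound in 96-well plates. Values under 10 count as active.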 Unmarked numbers belong to inactive results. Calls of active or inactive are those of the source.

This assay relates to SK-MEL-5 melanoma. Put plainly: NCI-60 one-dose screen, 48 h (100 = growth as untreated, 0 = no growth, -100 = all killed). As to conditions: 10 µM unless noted. As for the experimental part: Growth inhibition of the SK-MEL-5 human tumor cell line is measured as a screen for anti-cancer activity. Cells are grown in 96 well plates and exposed to the test compound for 48 hours. Compounds are tested at a single concentration, which is 10^-5 M for most compounds. The reported endpoint is percent growth (GI% or GIPRCNT), where numbers from 0 - 100% represent growth inhibition, and numbers from -100% - 0 represent cell death. For example, a value of 40 represents 60% growth inhibition. A value of 0 means no net growth occurred over the course of the experiment. A value of -40 indicates 40% of cells at the beginning of the experiment died by the end of the experiment. A value of -100 means all cells are dead at the end of the experiment.
NCI-60 Human Tumor Cell Lines Screen was performed using the standard one-dose NCI protocol, which is described in more detail at https://dtp.cancer.gov/discovery_development/nci-60/default.htm.
Compounds with GIPRCNT values below 10 were considered active. Activity score was based on GIPRCNT using the following formula: […]
Score is 0 for GIPRCNT values of 100 or above, 50 for GIPRCNT values of 0, and 100 for GIPRCNT values of -100.
With `CN(C)CC1C(=O)O[C@H]2[C@H]1CC/C(COC(=O)NCc1ccc(Cn3c(=O)sn(CCCI)c3=O)cc1)=C\CC[C@@]1(C)O[C@@H]21` (stereo not given in full), the growth was 64.2%.
Then `CSc1nn2c(-c3cc4cc(Br)ccc4oc3=O)ccnc2c1C#N`, with 101%; and `Cc1cccc(C)c1NC(=O)Nc1ccccc1`, with 101%.
As for `C#CC(F)(F)[C@]1(O)CCC2C3CCC4=CC(=O)CCC4=C3[C@@H](c3ccc(N(C)C)cc3)C[C@@]21C` (stereo not given in full), the growth was 84%.
Turning to `O=C(Oc1ccccc1)c1cc(O)c(O)c(O)c1`, the growth is 58.4%.
For `CC1=C(C(=O)OCc2ccccc2)C(c2ccc3c(c2)OCO3)n2c(nc3ccccc32)N1` (stereo not given) the value was 25.5%; for `C=C(C)[C@@H]1CC[C@]2(COC(=O)c3cccnc3)CC[C@]3(C)[C@H](CC[C@@H]4[C@@]5(C)CCCN(C(=O)c6cccnc6)C(C)(C)[C@@H]5CC[C@]43C)[C@@H]12`, 2.5% (active); for `CC(=O)O[C@H]1CC[C@@]2(C)C(=CC[C@@H]3[C@@H]2CC[C@]2(C)C(Cl)=C(c4nc5ccc(Cl)cn5c4NC(C)(C)C)C[C@@H]32)C1`, 95.2%.
For `O=C1C(c2c(O)[nH]c3ncccc23)=Nc2ccccc21`, the growth is 75.4%.
Then `COC(=O)c1c(C(=O)OC)c2ccc3c4ncccc4ccc3n2c1C(=O)c1ccc(C)cc1`, with 83.7%; and `CC(=O)CC(=O)c1ccccc1.[Cu+2]`, with 82.8%.
For `COc1cccc(C2C3=C(COC3=O)N(CCO)c3cc4c(cc32)OCCO4)c1` (stereo not given), the growth was -12.1% (active).
Then `CCOC(=O)CCC(=O)P(=O)(O)O`, with 104%.
Then `CC(=O)[C@H]1CC[C@]2(C)[C@@H]1CC[C@@H]1[C@@]3(C)C/C(=C/c4cccnc4)C(=O)C(C)(C)[C@@H]3CC[C@]12C`, with 38.9%.
Then `COc1ccc(Nc2nccc(Nc3ccc4[nH]ncc4c3)n2)cc1`, with 1.85% (active); and `O=c1c(/C=C/c2c(O)ccc3ccccc23)nnc2sc(-c3cccc([N+](=O)[O-])c3)nn12`, with 65.2%.
Turning to `CC(C)(C)[C@H](OCc1cn([C@H]2C[C@@H](O)[C@@H](CO)O2)c(=O)[nH]c1=O)c1ccc(C#Cc2ccccc2)cc1[N+](=O)[O-]`, the growth is 75.4%.
Then `Cn1cc(-c2ccc3c(Nc4cccc(NC(=O)Nc5cccc(F)c5)c4)ncnc3c2)cn1`, with 41.4%; and `C#C[C@]1(O)CC[C@H]2[C@@H]3CC=C4c5sc(-c6ccccc6)nc5CC[C@]4(C)[C@H]3CC[C@@]21C`, with 97.4%; and `Nc1n[nH]c2cccc(C#Cc3cccc(C(=O)Nc4ccc(Cl)c(C(F)(F)F)c4)c3)c12`, with 46.7%.
Regarding `CN1CCN(Cc2ccc(NC(=O)c3cncc(C#Cc4c(N)ncc5c(F)cccc45)c3)cc2C(F)(F)F)CC1`, the growth was -87.2% (active).
For `COc1cccc2cc(N(C)c3ncnc4ccccc34)ccc12` the value was -32.4% (active).
Regarding `CCN(CC)c1ccc(/C=N/NC(=O)c2ccccc2Nc2ccnc(C(F)(F)F)c2)c(O)c1`, the growth is 3.96% (active).
For `O=C1/C(=C/c2cccc([N+](=O)[O-])c2)COc2ccc(O)c(O)c21`, the growth was 16.7%.
Then `O=C(/C=C/c1ccc(Cl)cc1)c1ccc(-n2cc(CN3CCN(c4cc5c(cc4F)c(=O)c(C(=O)O)cn5C4CC4)CC3)nn2)cc1`, with 81.6%.
Then `COc1cc(C2=Nc3c(N)nc(N)nc3NC(c3cccc(Nc4ccnc5cc(C(F)(F)F)ccc45)c3)C2)cc(OC)c1OC` (stereo not given), with 64.1%.
Consider `C/C(=C(\c1ccc(OCCCN(C)C)cc1)c1ccc(OC(=O)Cc2ccccc2)cc1)c1ccc(Cl)cc1`, for which the growth is 82.7%.
As for `[2H]C([2H])([2H])Oc1c(F)cccc1/C=C/C(=O)/C=C(O)/C=C/c1cccc(F)c1OC([2H])([2H])[2H]`, the growth was 101%.
Take `c1ccc2[nH]c(-c3ccc(-c4nccc5c4[nH]c4ccccc45)cc3)nc2c1`: the growth was 62.6%.
Then `COC(=O)c1nc(-c2ccccc2)oc1S(=O)(=O)N1CCN(c2ccc(OC)cc2)CC1`, with 90.8%; and `C#CCOC(=O)C(N)CSSCC(N)C(=O)O` (stereo not given), with 105%.
Take `COc1ccc(C2=NN(C=O)C(c3ccc(Oc4nc5c(c(=O)n(C)c(=O)n5C)n4C)c(OC)c3)C2)cc1` (stereo not given): the growth is 59.8%.
Consider `C/C(=N\NC(=O)c1ccc(C(C)(C)C)cc1)c1ccc(O)cc1O`, for which the growth was -41.9% (active).
For `C=C(C)[C@@H]1CC[C@]2(C#N)CC[C@]3(C)[C@H](CC[C@@H]4[C@@]5(C)CCCNC(C)(C)[C@@H]5CC[C@]43C)[C@@H]12`, the growth was 86.4%.
Regarding `Cc1nc2ccccc2c(/C=C/c2ccc(Cl)cc2)c1C(=O)/C=C/c1ccccc1`, the growth is 13.7%.
For `Cc1[nH]c(C2CC(c3ccc(C(F)(F)F)c(F)c3)=NN2C)c(C)c1C(=O)NCC(F)(F)F` (stereo not given) the value was 93.6%; for `CC1(C)CC[C@]2(CO)CC[C@]3(C)C(=CC[C@@H]4[C@@]5(C)CCNCC(C)(C)[C@@H]5CC[C@]43C)[C@@H]2C1`, 71.6%; for `COc1ccc(-c2cc(-c3ccc(N(C)C)cc3)nc(NC(=O)c3cccnc3)n2)cc1`, 97.1%.
Take `COC(=O)c1ccc(-n2cc(CCCOS(=O)(=O)c3ccc(F)cc3)nn2)cc1`: the growth was 103%.
For `CCOC(=O)C#Cc1c(CC(=O)OCC)nnn1[C@H]1O[C@@H](CO)[C@@H]2OC(C)(C)O[C@@H]21` the value was 97.2%.
